# Compound activity: PubChem, National Center for Advancing Translational Sciences (NCATS)
# Sampled rows, rich in hits. Any-hit rate of the full collection: about 19%.
# Shiga inhibitor = A qHTS for Small Molecule Inhibitors of Shiga Toxin; Vero cells, Shiga toxin protein synthesis inhibition reporter; inhibition, % at 38.7 µM; 9.2% of 290,000 active; in the data active = inhibition mostly above about 28%, no sharp cut-off; inactive = mostly below about 43%
# CHX counter = Cycloheximide Counterscreen for Small Molecule Inhibitors of Shiga Toxin. cell reporter, cycloheximide protein synthesis inhibition counterscreen. max response, %. 12% of 300,000 active. AID 2314, 2010; in the data active = max response mostly above about 13%, no sharp cut-off; inactive = mostly below about 14%; note: read at 38.3 µM for the half of the compounds with a filed dose
# Pf growth 48h = Primary qHTS for delayed death inhibitors of the malarial parasite plastid, 48 hour incubation. Potency, µM (doses to about 28.7 µM), usual class: inhibitors. 5.9% of 310,000 active. P. falciparum luciferase growth in erythrocytes, 48 h. AID 504832, 2011
#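 Luciferase-expressing parasites in RBCs, 2% Hct / 0.1% parasitemia final; RPMI 1640 + 0.5% Albumax; 37 C, 5% CO2, one generation; luminescence read-out, lower signal = inhibition.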
# Pf growth 96h = Primary qHTS for delayed death inhibitors of the malarial parasite plastid, 96 hour incubation. P. falciparum luciferase reporter growth, 96 h. Potency, µM (series often up to 28.7 µM), actives largely listed as inhibitors. 6.9% of 320,000 active. AID 504834, 2011
#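 Cell-based qHTS: luciferase-tagged P. falciparum in erythrocytes (2% hematocrit, 0.05% parasitemia final) incubated with compounds for 96 hours, 37 C, 5% CO2; luciferase detection reagent then added and luminescence measured.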
# MARV entry inh = qHTS for inhibitors of binding or entry into cells for Marburg Virus; 1.8% of 300,000 active; Marburg virus pseudotyped entry inhibition, cell reporter; Potency, µM (top dose mostly 37.8 µM), hits mostly inhibitors; calls by dose curve; tested in HEK293 cells
# Lassa entry inh = qHTS for Inhibitors of binding or entry into cells for Lassa Virus; Lassa virus pseudotype entry inhibition, cell reporter; Potency, µM (top dose mostly 37.9 µM), usual class: inhibitors; 1.2% of 300,000 active; AID 540256, 2011; calls by dose curve; tested in HEK293 cells; note: nearly all actives have a fitted effect of over 50% in size
# Numbers stand for hits; . = inactive; ? = inconclusive; / = no result shown; + = active, no number; [ ] = another dose, or the depositor's remark. Unless noted, calls come from the whole dose curve; as a rule, active = well fitted inhibition curve with a large enough effect; inconclusive = small, poorly fitted or top-dose-only effect, or another doubt; inactive = no such curve, though single readings can be large or run the other way.
SMILES,Shiga inhibitor,CHX counter,Pf growth 48h,Pf growth 96h,MARV entry inh,Lassa entry inh
COc1cc2c(cc1NC(=S)NC(=O)/C=C/c1ccc(OC)c(OC)c1)oc1ccccc12,.,.,.,.,.,?
Nc1ccc(O)c2c1C(=O)c1ccccc1C2=O,36,22,.,.,.,.
O=C(c1ccc2ncsc2c1)N1CCN(c2ccccc2Cl)CC1,105.2,19.7,.,.,?,?
Cc1cccc(Nc2nc(N)nc(CSc3nccn3C)n2)c1,51,.,.,.,.,.
COc1cc(CNc2ncn[nH]2)ccc1OCc1cccc(C)c1,70.2,48.0,.,.,/,/
Nc1ncc(CCN2CCOCC2)c(-c2ccc(F)cc2)n1,.,.,.,?,.,.
c1ccc(-c2nc(CSc3nnnn3-c3ccccc3)cs2)cc1,.,.,.,.,.,.
CSCCC(NS(=O)(=O)c1ccc(Cl)cc1)C(=O)OCC(=O)N(C(C)C)C(C)C (centres undefined),.,.,/,.,.,?
Cc1nonc1C(=O)N/N=C/c1ccc(O)c(O)c1,99,42,.,.,.,?
Cc1cc(=O)n2c(sc3ccccc32)c1C#N,.,.,.,.,.,.
CC(=O)c1ccc(NC(=O)C2CCN(S(=O)(=O)c3cccc4cccnc34)CC2)cc1,.,.,.,?,.,.
O=c1c2cnn(-c3ccccc3)c2ncn1/N=C/c1ccncc1,/,/,/,/,.,/
O=c1c2ccccc2nc(CSc2nnnn2-c2ccccc2)n1-c1ccccc1Cl,.,.,?,12µM,.,?
CCOc1ccc2c(c1)n([O-])c1c([n+]2=O)CCCC1,.,.,.,.[5.75 µM],?,.
Cc1ccc(NC(=S)NCc2cccn2C)cc1,.,.,/,?,?,.
O=C(CN1C(=O)C(=O)c2ccccc21)NC1CCCCC1,.,.,.,.,.,.
CCOP(=O)(c1ccccc1)c1nc(-c2ccc(F)cc2)oc1N1CCCCC1 (centres undefined),.,.,9.3µM,.[5.75 µM],.,.
CC(=O)/C=C1\N(C)c2ccc(C)cc2C1(C)C,.,.,.,.,.,?
CN(c1ccccc1)S(=O)(=O)c1ccc(C(=O)Nc2ncccc2O)cc1,/,/,6.6µM,9.3µM,?,?
C=CCSc1nnc(-c2cc3c(-c4ccccc4)nn(C)c3s2)n1C,.,.,?,?,?,?
CCCCn1nnc(NC(=O)c2ccc(-c3ccccc3)cc2)n1,+,41,?,.,?,.
Cc1ccc(NCc2ccccc2)cc1,93.6,49.1,.,.,.,.
O=C(Nc1ncc(Cl)cc1Cl)c1c(F)cccc1Cl,65.8,.,.,.,.,.
Cc1[nH]c(=O)c(C#N)c(C)c1Br,.,.,.,.,.,.
Cc1cccc(-c2nc3c(c(SCC(N)=O)n2)CCCC3)c1,.,.,.,.,.,.
SMILES,Shiga inhibitor,CHX counter,Pf growth 48h,Pf growth 96h,MARV entry inh,Lassa entry inh
Cc1cc(C)c(S(=O)(=O)Nc2cc(-c3cn4ccccc4n3)ccc2C)cc1C,/,/,/,/,.,?
O=C(CSC(=S)N1CCCCC1)c1ccccc1,.,23,.,.,?,?
Cc1nnc(SCc2nc3ccccc3c(=O)n2-c2ccccc2Cl)n1N,.,.,.,.,.,.
COCC(=O)Nc1ccc(C(=O)Nc2ccccc2Cl)cc1,92,33,.,.,/,/
Cc1cccc(C)c1NC(=S)N(CCc1ccncc1)C(C)C,.,.,.,?,.,.
C=CCc1c(C)nc(-c2ccccc2)nc1Nc1ccccc1O,.,.,5.2µM,?,?,.
Cc1csc(SCCN2C(=O)c3ccccc3C2=O)n1,102,40,.,?,?,?
COC(=O)N/N=C/c1ccc([N+](=O)[O-])s1,.,.,14.7µM,8.28µM,?,?
O=C(CCCc1c[nH]c2ccccc12)Nc1ncccc1O,.,.,.,?,/,/
N=c1c(C(=O)NCC2CCCO2)cc2c(=O)n3ccccc3nc2n1Cc1ccccc1Cl (centres undefined),.,.,?,?,11.2µM,?
NC1=C(Br)C(=O)c2ccccc2C1=O,81,31,2.6µM,1µM,?,.
CCN(CC)S(=O)(=O)c1ccc(/C=C/C(=O)Nc2cccc(F)c2)cc1,.,33,?,2.9µM,.,?
Cc1ccc(-c2oc3ncnc(N)c3c2-c2ccc(C)cc2)cc1,.,.,7.4µM,.,.,.
COc1cc(C(=O)OCCN2CCCCC2)ccc1O,.,.,.,.,.,.
